Results taken from ChEMBL document CHEMBL1961873, “Compounds: GSK PKIS; Assays: Nanosyn kinase panel” (2012).

Key:
[1] = biological target: T1, Serine/threonine-protein kinase D2 (Homo sapiens) (UniProt Q9BZL6); conditions: at 1 µM;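 note: mean value of PRKD2 inhibition, from the GSK PKIS screening panel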
T1 sequence (whole entry): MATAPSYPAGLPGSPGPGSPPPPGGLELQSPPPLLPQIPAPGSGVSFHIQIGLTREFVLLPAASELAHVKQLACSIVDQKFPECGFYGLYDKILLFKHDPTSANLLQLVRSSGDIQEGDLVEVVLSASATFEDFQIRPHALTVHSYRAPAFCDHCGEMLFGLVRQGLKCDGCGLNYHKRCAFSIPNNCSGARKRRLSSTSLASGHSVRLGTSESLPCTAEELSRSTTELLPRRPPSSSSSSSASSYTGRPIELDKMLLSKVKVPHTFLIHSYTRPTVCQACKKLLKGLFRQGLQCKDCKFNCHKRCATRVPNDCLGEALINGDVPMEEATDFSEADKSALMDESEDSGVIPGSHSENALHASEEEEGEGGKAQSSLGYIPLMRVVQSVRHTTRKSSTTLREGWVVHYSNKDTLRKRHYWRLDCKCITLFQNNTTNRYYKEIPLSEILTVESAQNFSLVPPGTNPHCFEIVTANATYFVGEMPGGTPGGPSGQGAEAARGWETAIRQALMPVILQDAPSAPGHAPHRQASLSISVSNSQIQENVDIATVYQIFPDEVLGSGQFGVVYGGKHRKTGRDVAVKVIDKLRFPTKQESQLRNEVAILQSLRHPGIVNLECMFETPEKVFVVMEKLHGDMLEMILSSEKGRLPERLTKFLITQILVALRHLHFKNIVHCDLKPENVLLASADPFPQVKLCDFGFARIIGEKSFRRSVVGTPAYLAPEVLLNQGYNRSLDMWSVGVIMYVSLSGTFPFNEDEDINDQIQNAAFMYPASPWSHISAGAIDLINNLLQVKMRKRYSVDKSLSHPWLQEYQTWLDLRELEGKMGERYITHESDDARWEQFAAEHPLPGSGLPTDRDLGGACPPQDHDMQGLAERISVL

[2] = biological target: T2, Serine/threonine-protein kinase D3 (Homo sapiens) (UniProt O94806); conditions: at 0.1 µM
T2 sequence (whole entry): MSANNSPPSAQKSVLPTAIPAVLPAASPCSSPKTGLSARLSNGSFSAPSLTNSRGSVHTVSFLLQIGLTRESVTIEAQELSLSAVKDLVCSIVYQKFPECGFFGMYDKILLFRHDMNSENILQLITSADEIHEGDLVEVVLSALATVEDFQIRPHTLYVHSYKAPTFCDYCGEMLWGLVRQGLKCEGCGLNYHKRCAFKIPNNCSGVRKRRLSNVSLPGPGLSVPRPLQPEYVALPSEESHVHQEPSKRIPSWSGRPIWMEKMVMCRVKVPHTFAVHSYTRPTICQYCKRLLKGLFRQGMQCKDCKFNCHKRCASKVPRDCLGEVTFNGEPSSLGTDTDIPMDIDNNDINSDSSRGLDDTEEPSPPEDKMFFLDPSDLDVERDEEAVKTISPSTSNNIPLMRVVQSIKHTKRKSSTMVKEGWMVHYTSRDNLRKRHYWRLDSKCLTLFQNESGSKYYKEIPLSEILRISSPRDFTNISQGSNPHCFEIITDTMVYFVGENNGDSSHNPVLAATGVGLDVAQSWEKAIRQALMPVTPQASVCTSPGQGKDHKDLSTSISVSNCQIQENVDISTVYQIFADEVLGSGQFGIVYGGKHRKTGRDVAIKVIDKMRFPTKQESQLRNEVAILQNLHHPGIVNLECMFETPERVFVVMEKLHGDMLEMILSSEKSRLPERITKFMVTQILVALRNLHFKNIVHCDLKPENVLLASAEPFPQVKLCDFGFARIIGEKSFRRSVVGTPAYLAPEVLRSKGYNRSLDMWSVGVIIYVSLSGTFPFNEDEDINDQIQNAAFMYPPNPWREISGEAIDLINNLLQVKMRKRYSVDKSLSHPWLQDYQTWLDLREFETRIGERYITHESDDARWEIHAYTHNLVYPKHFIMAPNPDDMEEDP

[3] = biological target: T2, Serine/threonine-protein kinase D3 (Homo sapiens); conditions: at 1 µM
[4] = biological target: T3, cGMP-dependent protein kinase 1 (Homo sapiens) (UniProt Q13976); conditions: at 0.1 µM
T3 sequence (whole entry): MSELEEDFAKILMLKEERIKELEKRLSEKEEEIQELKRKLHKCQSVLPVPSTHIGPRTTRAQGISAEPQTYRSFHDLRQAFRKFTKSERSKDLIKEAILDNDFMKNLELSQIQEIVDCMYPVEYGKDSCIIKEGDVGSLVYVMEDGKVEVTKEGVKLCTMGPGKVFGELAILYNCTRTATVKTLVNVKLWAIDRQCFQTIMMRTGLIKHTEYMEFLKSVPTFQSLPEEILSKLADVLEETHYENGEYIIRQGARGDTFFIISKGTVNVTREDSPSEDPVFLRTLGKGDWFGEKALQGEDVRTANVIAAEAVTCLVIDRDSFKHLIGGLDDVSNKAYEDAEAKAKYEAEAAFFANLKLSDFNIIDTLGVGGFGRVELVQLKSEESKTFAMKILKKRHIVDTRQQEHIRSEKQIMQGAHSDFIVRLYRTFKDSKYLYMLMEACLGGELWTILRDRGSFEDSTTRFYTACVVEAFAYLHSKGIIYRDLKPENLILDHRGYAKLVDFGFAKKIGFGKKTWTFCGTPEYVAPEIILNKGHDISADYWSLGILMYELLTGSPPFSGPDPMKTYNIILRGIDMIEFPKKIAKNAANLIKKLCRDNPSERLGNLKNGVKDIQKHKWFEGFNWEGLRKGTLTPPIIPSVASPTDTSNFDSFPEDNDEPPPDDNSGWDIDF

[5] = biological target: T3, cGMP-dependent protein kinase 1 (Homo sapiens); conditions: at 1 µM
[6] = biological target: T4, cGMP-dependent protein kinase 2 (Homo sapiens) (UniProt Q13237); conditions: at 0.1 µM
T4 sequence (whole entry): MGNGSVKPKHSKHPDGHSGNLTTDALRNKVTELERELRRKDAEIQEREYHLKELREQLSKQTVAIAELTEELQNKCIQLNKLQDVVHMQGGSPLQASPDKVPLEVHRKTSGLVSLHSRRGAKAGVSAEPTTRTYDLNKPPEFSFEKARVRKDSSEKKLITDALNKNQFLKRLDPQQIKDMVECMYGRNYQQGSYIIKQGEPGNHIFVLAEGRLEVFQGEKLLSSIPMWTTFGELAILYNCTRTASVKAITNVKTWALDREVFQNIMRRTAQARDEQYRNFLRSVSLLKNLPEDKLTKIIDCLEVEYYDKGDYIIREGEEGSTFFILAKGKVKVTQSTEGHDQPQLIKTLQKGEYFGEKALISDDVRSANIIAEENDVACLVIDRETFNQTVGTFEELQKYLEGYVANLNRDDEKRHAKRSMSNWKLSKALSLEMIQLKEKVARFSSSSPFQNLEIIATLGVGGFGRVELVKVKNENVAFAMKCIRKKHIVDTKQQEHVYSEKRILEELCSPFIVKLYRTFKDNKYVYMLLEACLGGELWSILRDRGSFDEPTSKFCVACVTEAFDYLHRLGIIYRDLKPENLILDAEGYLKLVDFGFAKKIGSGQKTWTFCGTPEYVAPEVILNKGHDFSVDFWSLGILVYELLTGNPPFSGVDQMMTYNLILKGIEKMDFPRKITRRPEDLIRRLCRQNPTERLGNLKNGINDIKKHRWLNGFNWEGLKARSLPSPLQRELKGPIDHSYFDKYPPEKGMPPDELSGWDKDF

[7] = biological target: T4, cGMP-dependent protein kinase 2 (Homo sapiens); conditions: at 1 µM
[8] = biological target: T5, cAMP-dependent protein kinase catalytic subunit PRKX (Homo sapiens) (UniProt P51817); conditions: at 0.1 µM
T5 sequence (whole entry): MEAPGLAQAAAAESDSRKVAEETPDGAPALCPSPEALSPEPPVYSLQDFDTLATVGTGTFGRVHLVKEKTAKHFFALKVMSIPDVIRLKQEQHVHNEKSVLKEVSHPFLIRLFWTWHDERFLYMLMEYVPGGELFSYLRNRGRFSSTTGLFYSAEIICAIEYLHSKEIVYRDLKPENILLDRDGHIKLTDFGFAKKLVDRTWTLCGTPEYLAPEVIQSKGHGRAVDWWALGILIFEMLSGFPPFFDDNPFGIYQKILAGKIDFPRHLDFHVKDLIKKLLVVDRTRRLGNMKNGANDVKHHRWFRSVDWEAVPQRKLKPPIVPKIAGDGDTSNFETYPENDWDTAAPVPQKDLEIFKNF

[9] = biological target: T5, cAMP-dependent protein kinase catalytic subunit PRKX (Homo sapiens); conditions: at 1 µM
[10] = biological target: Rho-associated protein kinase 1 (Homo sapiens) (UniProt Q13464); conditions: at 0.1 µM;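 note: values are mean percent inhibition of ROCK1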
Sequence of Rho-associated protein kinase 1 (Homo sapiens) (Q13464 2-1354 limits assumed): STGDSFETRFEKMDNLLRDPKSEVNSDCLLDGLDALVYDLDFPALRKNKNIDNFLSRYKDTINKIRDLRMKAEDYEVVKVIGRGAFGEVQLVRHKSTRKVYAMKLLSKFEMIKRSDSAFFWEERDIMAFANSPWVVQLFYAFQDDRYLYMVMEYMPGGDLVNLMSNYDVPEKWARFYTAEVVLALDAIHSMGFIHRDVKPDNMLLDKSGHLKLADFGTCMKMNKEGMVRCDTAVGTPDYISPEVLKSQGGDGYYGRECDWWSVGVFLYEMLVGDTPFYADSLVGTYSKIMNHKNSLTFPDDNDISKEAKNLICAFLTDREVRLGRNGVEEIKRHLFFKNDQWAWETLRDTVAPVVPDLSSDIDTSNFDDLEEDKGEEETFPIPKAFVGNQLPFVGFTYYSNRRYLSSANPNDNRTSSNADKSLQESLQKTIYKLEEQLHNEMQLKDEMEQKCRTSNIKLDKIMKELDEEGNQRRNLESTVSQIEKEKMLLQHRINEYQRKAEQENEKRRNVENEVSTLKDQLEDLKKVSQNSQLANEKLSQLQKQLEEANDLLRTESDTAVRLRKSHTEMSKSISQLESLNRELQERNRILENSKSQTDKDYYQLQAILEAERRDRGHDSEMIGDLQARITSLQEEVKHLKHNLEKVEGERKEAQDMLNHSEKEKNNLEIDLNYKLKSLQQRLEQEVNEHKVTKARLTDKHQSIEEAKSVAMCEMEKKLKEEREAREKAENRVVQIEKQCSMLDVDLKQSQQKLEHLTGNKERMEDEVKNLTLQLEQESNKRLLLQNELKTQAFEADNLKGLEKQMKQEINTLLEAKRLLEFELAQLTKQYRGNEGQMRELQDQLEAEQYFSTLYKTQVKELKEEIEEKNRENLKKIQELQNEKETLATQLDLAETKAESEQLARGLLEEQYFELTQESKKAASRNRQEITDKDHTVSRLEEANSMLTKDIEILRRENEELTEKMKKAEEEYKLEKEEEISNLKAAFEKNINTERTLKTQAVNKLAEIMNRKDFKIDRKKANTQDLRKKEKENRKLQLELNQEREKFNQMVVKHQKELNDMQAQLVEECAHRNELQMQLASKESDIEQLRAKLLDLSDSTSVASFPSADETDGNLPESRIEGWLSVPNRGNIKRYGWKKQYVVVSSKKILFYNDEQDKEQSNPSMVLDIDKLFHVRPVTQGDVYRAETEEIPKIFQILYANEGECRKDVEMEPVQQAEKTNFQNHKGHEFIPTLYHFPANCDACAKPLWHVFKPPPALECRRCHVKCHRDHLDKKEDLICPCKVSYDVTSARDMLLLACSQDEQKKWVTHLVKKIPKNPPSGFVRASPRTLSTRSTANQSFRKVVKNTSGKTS

Structure (SMILES)	inhibition [1]	inhibition [2]	inhibition [3]	inhibition [4]	inhibition [5]	inhibition [6]	inhibition [7]	inhibition [8]	inhibition [9]	inhibition [10]
CN1CCC(n2cnc(-c3ccc(F)cc3)c2-c2ccnc(N)n2)CC1	16.4%	2.68%	17.3%	0.5%	9.09%	2.99%	30.7%	0.51%	1.95%	-0.08%
NS(=O)(=O)c1ccc(Nc2ncc(-c3ccccc3)o2)cc1	5.55%	3.51%	5.97%	1.9%	4.85%	2.69%	3.98%	2.08%	2.5%	0.63%
CS(=O)(=O)CCNCc1ccc(-c2ccc3ncnc(Nc4ccc(OCc5ccccc5)c(C(F)(F)F)c4)c3c2)o1	2.47%	4.3%	4.39%	2.93%	0.85%	1.82%	0.3%	2.36%	2.08%	10.3%
Nc1ncc(-c2cccc(S(N)(=O)=O)c2)c2scc(-c3ccc(F)c(Cl)c3)c12	43.8%	6.03%	33.1%	1.07%	-0.14%	2.34%	1.46%	1.86%	1.14%	1.03%
COC(=O)Nc1nc2ccc(Oc3ccc(NC(=O)Nc4cccc(Cl)c4)cc3)cc2[nH]1	2.04%	0.95%	3.39%	0.03%	-0.55%	0.27%	-0.85%	0.22%	-1.01%	0.69%
CCN1CCC(CC(=O)Nc2n[nH]c3nnc(-c4cccc(F)c4F)cc23)CC1	2.99%	1.54%	2.01%	1.07%	0.47%	1.64%	2.03%	0.36%	0.65%	0.26%
CC(=O)Nc1cccc(C#Cc2cncnc2Nc2ccc(OCc3cccc(F)c3)c(Cl)c2)c1	3.79%	2.13%	2.46%	3.13%	3.55%	2.86%	1.98%	1.66%	1.17%	1.07%
CCn1cc(-c2ccnc3[nH]ccc23)c(-c2cccc(NC(=O)Nc3ccc(OCc4ccccc4)cc3)c2)n1	2.85%	1.53%	4.36%	2.12%	1.15%	2.48%	1.43%	4.18%	4.31%	-1.8%
CC1=C(C(=O)Nc2cc(Cl)c3[nH]ncc3c2)C(c2ccc(C(F)(F)F)cc2)CC(=O)N1 (stereo not given)	7.46%	4.09%	7.2%	27.6%	67.9%	16.9%	59.7%	44.8%	79.7%	70.7%
COc1cc2ncn(-c3cc(OCc4ccccc4C(F)(F)F)c(C(=O)N(C)C)s3)c2cc1OC	1.88%	0.07%	-0.01%	-0.43%	0.77%	-0.41%	0.43%	-0.01%	-0.4%	-0.15%
COc1cc(/C=N/Nc2ncnc3[nH]ncc23)ccc1O	3.63%	2.22%	3.16%	3.83%	14.8%	13.5%	55%	1.69%	3.71%	1.5%
CNC(=O)c1cncc(/C=C/c2ccccc2Cl)c1	-1.08%	0.25%	-0.83%	1.15%	2.29%	2.05%	2.68%	1.22%	2.62%	0.5%
COc1ccc(-c2cc3c(N)ncnc3o2)cc1	-0.42%	-1.77%	-1.37%	-0.46%	0.25%	-1.2%	1.5%	0.58%	0.29%	-0.42%
Nc1nc(-c2cccc(Cl)c2)c(-c2ccc3ncccc3n2)s1	40.1%	7.77%	33.1%	2.8%	5.63%	1.78%	4.96%	3.46%	5.88%	1.58%
Fc1ccc(-c2nn3ccccc3c2-c2ccncc2)cc1	5.87%	3.07%	4.89%	3.89%	5.24%	2.4%	3.57%	1.41%	3.65%	5.05%
Cc1ccc2c(-c3ccnc(Nc4ccccc4)n3)c(-c3ccc(F)cc3)nn2n1	87%	18.6%	80.7%	1.32%	2.92%	3.01%	2.49%	1.83%	-0.36%	1.01%
